Experimental data taken from PubChem BioAssay (NCI).
Where “and” joins values, the source holds several entries; their conditions need not be identical. Equal values may be shown once. About 79,000 compounds went through this panel and 15% of them were active in at least one assay; those are over-represented in the sample as a whole. Rule as the data show it: active = growth inhibition above about 70%; inactive = the rest.

Experiments:
[1] = NCI Yeast Anticancer Drug Screen. Data for the rad50 strain (AID 155);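 also: 0% = growth of vehicle-only cultures of the same strain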; settings: S. cerevisiae rad50 strain growth inhibition; at 50.0 µM; active compounds read high
Method in brief: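 Yeast carrying a defined DNA repair defect were exposed to test compounds, and growth was compared with vehicle-treated controls to give percent inhibition.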

[2] = NCI Yeast Anticancer Drug Screen. Data for the mec2-1 strain (AID 157); settings: S. cerevisiae mec2-1 strain, at 50.0 µM, active compounds read high
Method in brief: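 Cells of the genetically defined mec2-1 yeast strain are incubated with test compound. Inhibition of growth is calculated against vehicle-treated controls.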

[3] = NCI Yeast Anticancer Drug Screen. Data for the sgs1 mgt1 strain (AID 161);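 also: 0% = growth of cultures given vehicle only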; settings: S. cerevisiae sgs1 mgt1 strain, at 50.0 µM, active compounds read high
Method in brief: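 Mutant yeast exposed to compound; growth scored against vehicle-only wells.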

[4] = NCI Yeast Anticancer Drug Screen. Data for the cln2 rad14 strain (AID 165);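 also: 0% = growth equal to vehicle treated cultures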; settings: S. cerevisiae cln2 rad14 strain, at 50.0 µM, active compounds read high
Method in brief: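 The screen exposed genetically defined yeast (cln2 rad14) to test compounds and scored growth inhibition relative to vehicle-treated controls.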

[5] = NCI Yeast Anticancer Drug Screen. Data for the bub3 strain (AID 167); settings: S. cerevisiae bub3 mutant strain, at 50.0 µM, active compounds read high
Method in brief: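 Compounds were applied to a genetically altered yeast strain carrying a cell-cycle control defect. Growth inhibition was scored against vehicle-treated controls.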

[6] = NCI Yeast Anticancer Drug Screen. Data for the mlh1 rad18 strain (AID 175); settings: S. cerevisiae mlh1 rad18 strain growth inhibition; at 50.0 µM; active compounds read high
Method in brief: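 Compound-treated yeast growth, normalised to vehicle controls. Strain bears defined DNA repair mutations.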

Measured: growth inhibition

C[N+](C)(C)CC(=O)O
inactive: [1] -4.3% and -7.25% | [2] -10.6% and 10.3% | [3] -20.4% and -6% | [4] 10.8% and -11.2% | [5] -29.2% and 3.4% | [6] -2.65% and -7%

Cc1nc2ccccc2[se]1
inactive: [1] -33.4% | [2] -32.5% | [3] -3.5% | [4] 3.5% | [5] 35.7% | [6] -18.1%

O=C1NC(=O)C2(O)NC(=O)NC2(O)N1 (centres undefined)
inactive: [1] -27.1% | [2] -9.5% | [3] 3.15% | [4] -10.8% | [5] -22.4% | [6] 18.1%

CC1([N+](=O)[O-])COP(=O)(OP2(=O)OCC(C)([N+](=O)[O-])CO2)OC1 (centres undefined)
inactive: [1] 29.8% | [2] 10.2% | [3] 28.9% | [4] 26.6% | [5] 3.85% | [6] 20%

Cc1csc2n/c(=N/[N+](=O)[O-])sn12
inactive: [1] 51.5% | [2] 26.9% | [3] 46.8% | [4] -12.5% | [5] 50.4% | [6] 44.1%

CC(C)C(=O)[O-].CC(C)C(=O)[O-].N.N.N.N.[Co+3].[O-][Cl+3]([O-])([O-])[O-]
inactive: [1] -17.1% and -29.1% | [2] 4% and 16.6% | [3] -54% and -56.5% | [4] 9.9% and 23.4% | [5] -6.75% and -12.6% | [6] -11.2% and -8.35%

CC(C)N([P-]C(=O)[P-]N(C(C)C)C(C)C)C(C)C.[C-]#[O+].[C-]#[O+].[C-]#[O+].[C-]#[O+].[C-]#[O+].[C-]#[O+].[Fe].[Fe] (centres undefined)
inactive: [1] 3.4% | [2] 0.15% | [3] 3.55% | [4] 11.3% | [5] 2.3% | [6] -0.9%

CCCCCCCC(=O)O.[Pb]
inactive: [1] 3.55% | [2] 5.55% | [3] 3% | [4] 13.9% | [5] -6% | [6] 14.8%

c1ccc([C@H]2N[C@@H]2c2ccccn2)cc1
inactive: [1] 22.6% | [2] 32.5% | [3] 32.5% | [4] -4.35% | [5] 19.5% | [6] 13.2%

CCC1(Sc2ncnc3c2ncn3C2OC(CO)C(O)C2O)C(=O)NC(=O)NC1=O (centres undefined)
inactive: [1] 4.5% | [2] 2.7% | [3] -7.95% | [4] 16.9% | [5] -6.05% | [6] -7.2%

CCOC(=O)C1=C(C)N2CCCOC2(C)C(C(=O)OC)C1c1cccc([N+](=O)[O-])c1 (centres undefined)
inactive: [1] 38% | [2] 10.8% | [3] -6.5% | [4] 18.5% | [5] -34.6% | [6] 27.8%

CC1([N+](=O)[O-])COP(=O)(NCc2ccccc2)OC1 (centres undefined)
inactive: [1] 11.9% | [2] -20.9% | [3] -9.3% | [4] -4.8% | [5] 6.2% | [6] 2.35%

CCCC1(CCS)C(=O)NC(=O)NC1=O
inactive: [1] -12.9% | [2] -33.7% | [3] -13.3% | [4] 5.25% | [5] 2.3% | [6] 9.15%

C/C=C(\CC)C1(C)C(=O)NC(=O)NC1=O
inactive: [1] 7.4% | [2] 7.8% | [3] -5.7% | [4] 6.35% | [5] 1.4% | [6] -4.1%

CC(C)CCCC(C)C1CCC2C3CC=C4CC(OC(=O)CN5CC5)CCC4(C)C3CCC12C (centres undefined)
inactive: [1] -0.3% | [2] -2.65% | [3] -4.85% | [4] -6.85% | [5] 18.8% | [6] 3.2%

C/C(=N\N(C)C)C(CN(C)C)C(c1ccccc1)c1c(O)c2ccccc2oc1=O (centres undefined)
inactive: [1] 16.8% | [2] -18.5% | [3] 13.8% | [4] 1.5% | [5] 37.8% | [6] 18.9%

CCCCCCCN1CCC(C(=O)CC)(c2cccc(O)c2)CC1
inactive: [1] 21.6% | [2] 21.4% | [3] 33.5% | [4] -2.75% | [5] 15.9% | [6] 30.6%

CCN(CC)C(=O)N1CN(c2ccccc2)C2(CCN(CCCSc3ccc(F)cc3)CC2)C1=O
inactive: [1] 13.5% | [2] 0.65% | [3] 15.8% | [4] 12.4% | [5] 48.4% | [6] 20.6%

C#CCN1C(=O)CN2C(Cl)(Cl)C2(c2ccccc2)c2cc(Cl)ccc21 (centres undefined)
inactive: [1] 20.1% | [2] 16.1% | [3] -13.4% | [4] -1.8% | [5] 3.35% | [6] 37.6%
